In article PMC7862700, “An all-to-all approach to the identification of sequence-specific readers for epigenetic DNA modifications on cytosine”:

Legend:
Assay in all cases: DAPPL (digital affinity profiling via proximity ligation, sequencing); 10 mM Tris-HCl pH 7.5, 50 mM NaCl, 1 mM DTT, 4% glycerol, room temperature, 30 min; GST-TFs on glutathione beads, 16-mer random dsDNA library, 0.1% formaldehyde crosslink after washing; high values mean tight binding
Settings in all cases: protein: recombinant; tags: N-terminal GST; dsDNA, one strand shown
FLI1 = biological target: T1, FLI1 (Homo sapiens, UniProt Q01543 1-452)
T1 sequence: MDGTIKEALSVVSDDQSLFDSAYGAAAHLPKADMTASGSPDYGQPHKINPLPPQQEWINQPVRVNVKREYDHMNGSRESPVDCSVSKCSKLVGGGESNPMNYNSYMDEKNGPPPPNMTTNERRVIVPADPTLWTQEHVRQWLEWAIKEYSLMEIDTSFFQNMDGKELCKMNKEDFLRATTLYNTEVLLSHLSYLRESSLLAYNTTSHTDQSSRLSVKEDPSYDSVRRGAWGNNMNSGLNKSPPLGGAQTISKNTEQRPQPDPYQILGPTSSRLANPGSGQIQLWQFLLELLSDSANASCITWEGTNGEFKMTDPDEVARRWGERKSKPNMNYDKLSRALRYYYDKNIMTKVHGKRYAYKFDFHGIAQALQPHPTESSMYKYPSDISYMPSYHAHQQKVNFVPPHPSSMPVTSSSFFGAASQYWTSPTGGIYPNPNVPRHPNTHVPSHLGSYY
Method in brief: (§1)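 In yeast, human transcription factors were expressed with a GST fusion, then pulled down on glutathione beads and given DNA barcodes. Pooled with a tag-only sample, they were exposed to 200 nmole of a 16-mer random double-stranded DNA library (Tris/NaCl/DTT/glycerol buffer, room temperature, 30 min), washed, crosslinked with 0.1% formaldehyde, proximity-ligated using BsaI/T4 ligase for 1 h at 37 °C, PCR-amplified and read on an Illumina NextSeq500. Each hexamer's frequency of reads for a factor, divided by the matching frequency for the tag-only sample, gives the binding signal.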

ELK1 = biological target: T2, ELK1 (Homo sapiens, UniProt P19419 1-428)
T2 sequence: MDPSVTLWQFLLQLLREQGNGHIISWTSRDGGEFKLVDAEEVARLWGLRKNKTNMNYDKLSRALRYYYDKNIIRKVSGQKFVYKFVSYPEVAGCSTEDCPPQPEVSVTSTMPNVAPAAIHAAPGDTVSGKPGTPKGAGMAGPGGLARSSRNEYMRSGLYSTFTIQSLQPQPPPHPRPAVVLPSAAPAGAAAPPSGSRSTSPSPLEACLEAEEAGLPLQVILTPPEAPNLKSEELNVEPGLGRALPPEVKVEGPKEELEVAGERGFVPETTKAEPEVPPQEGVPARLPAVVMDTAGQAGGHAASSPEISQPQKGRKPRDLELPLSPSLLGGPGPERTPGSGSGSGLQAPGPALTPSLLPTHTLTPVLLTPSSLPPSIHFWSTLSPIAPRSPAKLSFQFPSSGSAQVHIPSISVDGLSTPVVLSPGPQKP
Method in brief: as §1

GABPA = biological target: T3, GABPA (Homo sapiens, UniProt Q06546 1-454)
T3 sequence: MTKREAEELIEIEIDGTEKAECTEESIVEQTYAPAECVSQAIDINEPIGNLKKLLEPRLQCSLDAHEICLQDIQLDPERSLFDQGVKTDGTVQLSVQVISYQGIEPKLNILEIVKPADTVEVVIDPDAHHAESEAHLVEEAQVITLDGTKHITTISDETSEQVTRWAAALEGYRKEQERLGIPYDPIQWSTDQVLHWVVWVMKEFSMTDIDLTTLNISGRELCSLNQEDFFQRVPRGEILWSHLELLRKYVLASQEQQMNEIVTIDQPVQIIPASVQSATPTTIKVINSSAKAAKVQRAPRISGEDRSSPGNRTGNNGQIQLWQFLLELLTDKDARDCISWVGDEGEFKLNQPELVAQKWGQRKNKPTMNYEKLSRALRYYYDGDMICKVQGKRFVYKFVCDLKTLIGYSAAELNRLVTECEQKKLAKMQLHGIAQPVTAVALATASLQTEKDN
Method in brief: as §1

ERG = biological target: T4, ERG (Homo sapiens, UniProt P11308 1-479)
T4 sequence: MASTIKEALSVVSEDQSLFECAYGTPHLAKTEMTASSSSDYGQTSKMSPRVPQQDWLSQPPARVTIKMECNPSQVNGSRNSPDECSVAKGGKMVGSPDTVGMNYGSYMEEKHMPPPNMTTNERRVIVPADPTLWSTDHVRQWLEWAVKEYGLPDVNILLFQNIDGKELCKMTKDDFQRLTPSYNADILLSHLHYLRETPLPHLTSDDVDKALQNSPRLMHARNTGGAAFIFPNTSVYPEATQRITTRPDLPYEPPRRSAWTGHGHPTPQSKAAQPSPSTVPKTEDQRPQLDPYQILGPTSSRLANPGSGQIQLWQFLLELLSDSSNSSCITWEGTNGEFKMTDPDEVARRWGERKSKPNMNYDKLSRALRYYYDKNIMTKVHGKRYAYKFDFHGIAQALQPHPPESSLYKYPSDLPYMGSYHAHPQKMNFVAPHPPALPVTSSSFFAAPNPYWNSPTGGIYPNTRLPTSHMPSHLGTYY
Method in brief: as §1

ELF1 = ELF1 (Homo sapiens, UniProt P32519 1-619)
Sequence of ELF1 (P32519 whole entry): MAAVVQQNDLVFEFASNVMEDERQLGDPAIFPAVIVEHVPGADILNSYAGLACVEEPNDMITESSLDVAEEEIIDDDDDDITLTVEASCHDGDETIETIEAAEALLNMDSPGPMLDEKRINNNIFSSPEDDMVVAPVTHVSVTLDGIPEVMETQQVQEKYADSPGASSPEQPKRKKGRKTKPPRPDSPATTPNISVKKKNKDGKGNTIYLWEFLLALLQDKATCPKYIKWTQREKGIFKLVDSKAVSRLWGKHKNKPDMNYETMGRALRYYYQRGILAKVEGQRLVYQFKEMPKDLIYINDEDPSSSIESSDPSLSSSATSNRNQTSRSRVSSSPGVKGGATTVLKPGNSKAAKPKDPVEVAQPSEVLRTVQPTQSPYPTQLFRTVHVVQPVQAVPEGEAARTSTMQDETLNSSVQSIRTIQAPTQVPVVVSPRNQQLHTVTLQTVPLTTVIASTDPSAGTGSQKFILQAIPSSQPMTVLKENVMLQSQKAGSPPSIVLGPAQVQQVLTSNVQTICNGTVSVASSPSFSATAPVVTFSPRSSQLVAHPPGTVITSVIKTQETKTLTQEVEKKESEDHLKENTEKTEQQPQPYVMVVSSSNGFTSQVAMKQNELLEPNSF
Method in brief: as §1

EHF = biological target: T5, EHF (Homo sapiens, UniProt Q9NZC4 1-300)
T5 sequence: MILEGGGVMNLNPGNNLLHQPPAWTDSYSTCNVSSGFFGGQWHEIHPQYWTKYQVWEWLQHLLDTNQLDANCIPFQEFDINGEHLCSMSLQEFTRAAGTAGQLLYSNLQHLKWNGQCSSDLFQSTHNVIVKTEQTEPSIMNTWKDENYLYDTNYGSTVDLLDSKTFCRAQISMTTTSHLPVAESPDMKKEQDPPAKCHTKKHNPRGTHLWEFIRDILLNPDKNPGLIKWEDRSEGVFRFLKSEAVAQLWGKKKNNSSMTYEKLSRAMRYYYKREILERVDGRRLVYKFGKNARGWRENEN
Method in brief: as §1

SPI1 = SPI1 (Homo sapiens, UniProt P17947 1-270)
Method in brief: as §1

SPIB = SPIB (Homo sapiens, UniProt Q01892 1-262)
Sequence of SPIB (Q01892 whole entry): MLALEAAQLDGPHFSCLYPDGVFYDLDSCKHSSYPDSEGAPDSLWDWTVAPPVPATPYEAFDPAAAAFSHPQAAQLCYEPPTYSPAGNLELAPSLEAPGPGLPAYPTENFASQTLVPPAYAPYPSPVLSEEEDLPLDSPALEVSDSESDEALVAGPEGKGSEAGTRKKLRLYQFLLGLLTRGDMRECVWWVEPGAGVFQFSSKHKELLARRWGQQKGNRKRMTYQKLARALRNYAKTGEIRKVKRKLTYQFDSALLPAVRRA
Method in brief: as §1

ELK3 = biological target: T6, ELK3 (Homo sapiens, UniProt P41970 1-407)
T6 sequence: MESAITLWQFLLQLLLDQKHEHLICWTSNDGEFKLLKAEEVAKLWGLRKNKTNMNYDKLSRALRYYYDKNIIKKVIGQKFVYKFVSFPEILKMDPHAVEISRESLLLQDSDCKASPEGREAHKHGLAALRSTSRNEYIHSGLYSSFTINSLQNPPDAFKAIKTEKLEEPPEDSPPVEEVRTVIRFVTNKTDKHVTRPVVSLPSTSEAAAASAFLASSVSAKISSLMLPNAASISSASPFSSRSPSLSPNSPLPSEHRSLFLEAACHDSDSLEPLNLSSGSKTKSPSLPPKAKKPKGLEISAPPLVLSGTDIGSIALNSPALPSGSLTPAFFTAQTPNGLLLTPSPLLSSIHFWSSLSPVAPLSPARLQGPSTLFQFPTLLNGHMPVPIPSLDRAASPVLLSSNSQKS
Method in brief: as §1

Sequence | binding signal (FLI1) | binding signal (ELK1) | binding signal (GABPA) | binding signal (ERG) | binding signal (ELF1) | binding signal (EHF) | binding signal (SPI1) | binding signal (SPIB) | binding signal (ELK3)
TCTCAG | 1.4 fold enrichment (6-mer frequency, TF over GST control) | 1.48 fold enrichment (6-mer frequency, TF over GST control) | 1.42 fold enrichment (6-mer frequency, TF over GST control) | 1.43 fold enrichment (6-mer frequency, TF over GST control) | 1.45 fold enrichment (6-mer frequency, TF over GST control) | 1.43 fold enrichment (6-mer frequency, TF over GST control) | 1.55 fold enrichment (6-mer frequency, TF over GST control) | 1.39 fold enrichment (6-mer frequency, TF over GST control) | 1.39 fold enrichment (6-mer frequency, TF over GST control)
TCCATA | 1.33 fold enrichment (6-mer frequency, TF over GST control) | 1.3 fold enrichment (6-mer frequency, TF over GST control) | 1.18 fold enrichment (6-mer frequency, TF over GST control) | 1.25 fold enrichment (6-mer frequency, TF over GST control) | 1.23 fold enrichment (6-mer frequency, TF over GST control) | 1.24 fold enrichment (6-mer frequency, TF over GST control) | 1.18 fold enrichment (6-mer frequency, TF over GST control) | 1.21 fold enrichment (6-mer frequency, TF over GST control) | 1.35 fold enrichment (6-mer frequency, TF over GST control)
GGCTCA | 1.22 fold enrichment (6-mer frequency, TF over GST control) | 1.38 fold enrichment (6-mer frequency, TF over GST control) | 1.32 fold enrichment (6-mer frequency, TF over GST control) | 1.33 fold enrichment (6-mer frequency, TF over GST control) | 1.34 fold enrichment (6-mer frequency, TF over GST control) | 1.23 fold enrichment (6-mer frequency, TF over GST control) | 1.24 fold enrichment (6-mer frequency, TF over GST control) | 1.24 fold enrichment (6-mer frequency, TF over GST control) | 1.23 fold enrichment (6-mer frequency, TF over GST control)
CGCTTT | 1.31 fold enrichment (6-mer frequency, TF over GST control) | 1.1 fold enrichment (6-mer frequency, TF over GST control) | 1.32 fold enrichment (6-mer frequency, TF over GST control) | 1.15 fold enrichment (6-mer frequency, TF over GST control) | 1.18 fold enrichment (6-mer frequency, TF over GST control) | 1.19 fold enrichment (6-mer frequency, TF over GST control) | 1.59 fold enrichment (6-mer frequency, TF over GST control) | 1.4 fold enrichment (6-mer frequency, TF over GST control) | 1.31 fold enrichment (6-mer frequency, TF over GST control)
TGACTT | 1.38 fold enrichment (6-mer frequency, TF over GST control) | 1.5 fold enrichment (6-mer frequency, TF over GST control) | 1.38 fold enrichment (6-mer frequency, TF over GST control) | 1.53 fold enrichment (6-mer frequency, TF over GST control) | 1.44 fold enrichment (6-mer frequency, TF over GST control) | 1.43 fold enrichment (6-mer frequency, TF over GST control) | 1.68 fold enrichment (6-mer frequency, TF over GST control) | 1.52 fold enrichment (6-mer frequency, TF over GST control) | 1.27 fold enrichment (6-mer frequency, TF over GST control)
ATCTCT | 1.29 fold enrichment (6-mer frequency, TF over GST control) | 1.24 fold enrichment (6-mer frequency, TF over GST control) | 1.33 fold enrichment (6-mer frequency, TF over GST control) | 1.17 fold enrichment (6-mer frequency, TF over GST control) | 1.29 fold enrichment (6-mer frequency, TF over GST control) | 1.49 fold enrichment (6-mer frequency, TF over GST control) | 1.27 fold enrichment (6-mer frequency, TF over GST control) | 1.36 fold enrichment (6-mer frequency, TF over GST control) | 1.3 fold enrichment (6-mer frequency, TF over GST control)
ATTATA | 1.24 fold enrichment (6-mer frequency, TF over GST control) | 1.32 fold enrichment (6-mer frequency, TF over GST control) | 1.21 fold enrichment (6-mer frequency, TF over GST control) | 1.25 fold enrichment (6-mer frequency, TF over GST control) | 1.31 fold enrichment (6-mer frequency, TF over GST control) | 1.29 fold enrichment (6-mer frequency, TF over GST control) | 1.2 fold enrichment (6-mer frequency, TF over GST control) | 1.37 fold enrichment (6-mer frequency, TF over GST control) | 1.28 fold enrichment (6-mer frequency, TF over GST control)
CAATCT | 1.24 fold enrichment (6-mer frequency, TF over GST control) | 1.18 fold enrichment (6-mer frequency, TF over GST control) | 1.18 fold enrichment (6-mer frequency, TF over GST control) | 1.13 fold enrichment (6-mer frequency, TF over GST control) | 1.22 fold enrichment (6-mer frequency, TF over GST control) | 1.17 fold enrichment (6-mer frequency, TF over GST control) | 1.26 fold enrichment (6-mer frequency, TF over GST control) | 1.23 fold enrichment (6-mer frequency, TF over GST control) | 1.14 fold enrichment (6-mer frequency, TF over GST control)
